Calls of active or inactive are those of the source. The calls were made as follows: active = hit-call score of the fitted dose curve at least 0.9, where 1 is the maximum; inactive = score below 0.9.

In PubChem BioAssay (EPA / NIEHS) one finds outcome and AC50 data, which are given here for 40 molecules.

A short description of this experiment: ATG_AP_1_CIS: Attagene CIS-FACTORIAL HepG2 Assay for human Activator Protein 1 (AP-1) (AID 2282931). Conditions: HepG2 Attagene cis-factorial AP-1 reporter mRNA; actives raise or lower the signal. As to the method:
ATG_CIS is a cell-based, multiplexed-readout assay that uses HepG2, a human liver cell line, with measurements taken at 24 hours after chemical dosing in a 24-well plate.ATG_AP_1_CIS is one of 52 assay component(s) measured or calculated from the ATG_CIS assay. It is designed to make measurements of mRNA induction, a form of inducible reporter, as detected with fluorescence intensity signals by Reverse transcription polymerase chain reaction (RT-PCR) and Capillary electrophoresis technology.Data from the assay component ATG_AP_1_CIS was analyzed into 1 assay endpoint. This assay endpoint, ATG_AP_1_CIS, was analyzed with bidirectional fitting relative to DMSO as the negative control and baseline of activity. Using a type of inducible reporter, measures of mRNA for gain or loss-of-signal activity can be used to understand the reporter gene at the transcription factor-level as they relate to the gene FOS and JUN. Furthermore, this assay endpoint can be referred to as a primary readout, because this assay has produced multiple assay endpoints where this one serves a reporter gene function. To generalize the intended target to other relatable targets, this assay endpoint is annotated to the dna binding intended target family, where the subfamily is basic leucine zipper.
Human liver HepG2 cells are transiently transfected with multiple reporter transcription units (MRTUs) in 6-well plates using FuGene 6 reagent (Roche; 3 ml FuGene/1 mg DNA). The MRTU constructs are regulated by a cis-regulating element (promoter). […] A major difference between the CIS and TRANS system is that in CIS activities of endogenous TFs are measured, whereas the TRANS assay evaluates changes in activities of exogenous, chimeric NR-Gal4 proteins. […] At the end of 24 hour incubation, total RNA was isolated using TriZol reagent (Invitrogen). The isolated RNA is then reverse-transcribed using oligo(dT) primer and Mo-MLV reverse transcriptase (Invitrogen) with DNAse I (Ambion) treatment for 30 min. The one-tenth of the produced cDNA was amplified by PCR using Taq DNA polymerase (Invitrogen) and two reporter sequence-specific primers. The PCR products were fluorescently labeled by primer extension with 6-arboxyfluorescein (6-FAM) 5'-labeled reporter sequence-specific primer (2 min at 95 C, 20 s at 68 C and 10 min at 72 C) and these products were digested with 5U of HpaI (New England Biolabs) for 2h at 37 C. The fragments were purified using Qiaquick PCR columns (Qiagen), analyzed on an ABI 3130xL genetic analyzer (Applied Biosystems) with peak positions identified by using a set of X-rhodamine (ROX)-labeled MapMarker1000 molecular weight standards (BioVentures). The raw capillary electrophoresis data was processed using Attagraph software (Attagene).
Turning to `O=C(O)CC(C(=O)O)S(=O)(=O)O` (stereo not given), the outcome was inactive.

As for `C[N+](C)(C)CCCNS(=O)(=O)C(F)(F)C(F)(F)C(F)(F)C(F)(F)C(F)(F)C(F)(F)C(F)(F)C(F)(F)F`, the result was inactive.

Turning to `C=Cc1ccc(OC(C)=O)cc1`, the outcome was inactive.

Take `CC(C)(CO)COC(=O)C(C)(C)CO`: the result was inactive.

As to `CCCCOCC(C)O` (stereo not given), the outcome was inactive.

Consider `C=C(C)C1CC=C(C)C(OC(C)=O)C1` (stereo not given), for which the outcome was inactive.

In the case of `CCCCNS(=O)(=O)c1ccccc1`, the molecule was called inactive.

Consider `O=C(O)CCC(=O)O`, for which the result was inactive.

In the case of `C=CC(C)(O)CC/C=C(\C)CC` (stereo not given), the molecule was called inactive.

On to `O=S(=O)(O)c1ccc(N=Nc2c(O)ccc3ccccc23)cc1`, for which the molecule was called inactive.

Regarding `CC(C)CC(=O)OCc1ccccc1`, the molecule was classed as inactive.

`CC(C)OC(=O)c1ccccc1`: the call was inactive.

Consider `Cn1ccnc1`, for which the result was inactive.

For `CC(C)[N+](C)(CCOC(=O)C1c2ccccc2Oc2ccccc21)C(C)C`, the call was inactive.

`CC1(C)C(=O)N(CO)C(=O)N1CO`: the result was inactive.

Consider `CCCCOC(=O)CCC(C)=O`, for which the molecule was classed as inactive.

As to `c1ccc(-c2nc3ccccc3[nH]2)cc1`, the result was inactive.

Turning to `CC(C)C(=O)OCCc1ccccc1`, the molecule was called inactive.

For `CN1CCN(C)CC1`, the molecule was called inactive.

On to `CC(C)c1cc(C(C)C)cc(C(C)C)c1`, for which the AC50 is 125 µM (active).

As for `O=C(O)c1ccc2c(c1)C(=O)OC2=O`, the outcome was inactive.

Regarding `CCN1CCCC1=O`, the molecule was classed as inactive.

`O=c1c(O)c(-c2ccc(O)cc2O)oc2cc(O)cc(O)c12`: the molecule was called inactive.

In the case of `CC(C)(C)NC(=O)[C@H]1CC[C@H]2[C@@H]3CC[C@H]4NC(=O)C=C[C@]4(C)[C@H]3CC[C@]12C`, the molecule was called inactive.

In the case of `O=C(O)c1cc(O)c2ccccc2c1O`, the molecule was called inactive.

Turning to `CC1=NN(c2ccc(S(=O)(=O)O)cc2)C(=O)C1N=Nc1ccccc1` (stereo not given), the call was inactive.

As to `CCCCCCCCC(CO)CCCCCC` (stereo not given), the molecule was called inactive.

Regarding `Nc1ccc(C(=O)O)cc1`, the outcome was inactive.

Turning to `CC1=CC(C)C(C=O)CC1` (stereo not given), the result was inactive.

As for `C=CCCCCCCCCO`, the molecule was classed as inactive.

With `Cc1ccc([N+](=O)[O-])cc1N`, the molecule was classed as inactive.

For `CC(=O)CC(=O)Nc1ccccc1C`, the outcome was inactive.

With `CCCCCOC(=O)CCCCC`, the molecule was classed as inactive.

As for `CC1(C)[C@@H]2CC[C@@]1(C)C(=O)C2`, the call was inactive.

Consider `CCCCCCCCCCCCCc1ccccc1`, for which the call was inactive.

Consider `COc1nccnc1CC(C)C`, for which the molecule was called inactive.

Regarding `C[Si](C)(C)N[Si](C)(C)C`, the outcome was inactive.

Turning to `O=C(Cl)c1ccc(C(=O)Cl)cc1`, the outcome was inactive.

In the case of `Nc1ncnc2nc[nH]c12`, the molecule was called inactive.

With `N=C1C=CC(=C(c2ccc(N)cc2)c2ccc(N)cc2)C=C1`, the molecule was called inactive.

As usually defined, the AC50 is the midpoint of the concentration-response curve, whichever way the signal moves.
